Measurements as given in PubChem BioAssay (NCATS).
Records with an inconclusive call do not appear. Activity calls are given as the source filed them. Unless noted, calls come from the whole dose curve; as a rule, active = well fitted curve in the direction sought with a large enough effect; inconclusive = small, poorly fitted or top-dose-only effect, or another doubt; inactive = no such curve, though single readings can be large; an effect the other way counts as inactive or inconclusive.

target: Cytochrome P450 3A4 (Homo sapiens) (UniProt P08684); test: qHTS Assay for Inhibitors and Substrates of Cytochrome P450 3A4 (AID 884); details: recombinant CYP3A4, Luciferin-PPXE luminescence; series mostly up to 57.1 µM; activity change, negative = inhibition: at the top concentration; note: nearly all actives have a fitted effect of over 50% in size; note: potency is the fitted concentration of half-maximal effect; for activity change, negative = inhibition: % is set by controls: 0 for no effect and ±100 for the full control effect
Sequence (P08684 whole entry, looked up): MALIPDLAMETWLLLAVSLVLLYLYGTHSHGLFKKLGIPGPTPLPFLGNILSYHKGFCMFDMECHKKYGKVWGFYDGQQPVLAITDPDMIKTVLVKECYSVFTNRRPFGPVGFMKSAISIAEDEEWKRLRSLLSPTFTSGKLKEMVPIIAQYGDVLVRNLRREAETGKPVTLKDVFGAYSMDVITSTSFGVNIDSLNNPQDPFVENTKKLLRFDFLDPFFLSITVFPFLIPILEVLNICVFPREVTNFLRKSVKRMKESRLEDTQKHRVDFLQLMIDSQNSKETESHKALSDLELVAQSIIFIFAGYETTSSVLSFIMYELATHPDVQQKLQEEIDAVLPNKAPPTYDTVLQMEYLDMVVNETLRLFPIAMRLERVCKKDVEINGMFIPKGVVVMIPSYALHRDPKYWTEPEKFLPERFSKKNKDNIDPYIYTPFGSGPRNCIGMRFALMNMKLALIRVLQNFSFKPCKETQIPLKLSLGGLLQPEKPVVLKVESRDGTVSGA
Method in brief: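 20 nM human CYP3A4 with 25 uM Luciferin-PPXE (at KM) in 200 mM KPO4, preincubated 10 min with compound; NADPH regeneration started a 60 min RT reaction. Luciferin detected by luminescence, normalized to 57 uM ketoconazole as full inhibition.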

Activity change, negative = inhibition, inactive:
N#Cc1cccc(NC(=O)N2CCC3(CC2)CCN(C(=O)c2ccco2)CC3)c1 28%, Cc1noc(C)c1C(=O)N1CCC2(CCN(C(=O)Nc3ccccc3)CC2)CC1 40.2%, Cn1cccc1C(=O)N1CCC2(CC1)CCN(c1ccccc1)CC2 156%, O=C(c1csnn1)N1CCC2(CC1)CN(c1ccccn1)C2 119%

Potency, active:
O=C(c1cnccn1)N1CCC[C@@]2(CCN(c3ccncc3)C2)C1 3.16 µM, O=C(c1cc(C(F)(F)F)cc(C(F)(F)F)c1)N1CCC[C@@]2(CCN(Cc3ccncc3)C2)C1 0.501 µM

target: Cytochrome P450 3A4 (Homo sapiens) (UniProt P08684); test: qHTS Assay for Activators of Cytochrome P450 3A4 (AID 885); details: recombinant CYP3A4, Luciferin-PPXE luminescence, 60 min; series mostly up to 57.1 µM; activity change, positive = activation: at the top concentration; note: nearly all actives have a fitted effect of over 65% in size; note: potency is the fitted concentration of half-maximal effect
Method in brief: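 Human CYP3A4 (20 nM) with Luciferin-PPXE at 25 uM (its KM) in 200 mM KPO4; 10 min compound preincubation, then NADPH regeneration and 60 min reaction at RT. Luciferin read by luminescence; normalized to 57 uM ketoconazole full inhibition.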

Activity change, positive = activation, inactive:
O=C(c1cnccn1)N1CCC[C@@]2(CCN(c3ccncc3)C2)C1 -81.9%, Cn1cccc1C(=O)N1CCC[C@@]2(CCN(Cc3cc(C(F)(F)F)cc(C(F)(F)F)c3)C2)C1 -88.7%, N#Cc1ccc(CN2CCCC3(CCN(C(=O)c4cccc(F)c4)CC3)C2)cc1 -56.4%, N#Cc1cccc(NC(=O)N2CCC3(CC2)CCN(C(=O)c2csnn2)CC3)c1 -38.1%, CC(C)CN1CC[C@@]2(CCCN(C(=O)c3cnccn3)C2)C1 -50.8%, Cn1cccc1C(=O)N1CCC2(CCCN(c3ccccc3)C2)CC1 -50.4%, O=C(c1csnn1)N1CCC[C@@]2(CCN(Cc3nccs3)C2)C1 -68.9%, CC(C)NC(=O)N1CC[C@@]2(CCCN(C(=O)c3cc(C(F)(F)F)cc(C(F)(F)F)c3)C2)C1 -60.9%, O=C(c1cc(C(F)(F)F)cc(C(F)(F)F)c1)N1CCC[C@@]2(CCN(Cc3ccncc3)C2)C1 -73.5%, c1ccc(-c2cccc(N3CC[C@@]4(CCCNC4)C3)c2)cc1 -48.4%, CC(C)CN1CC[C@@]2(CCCN(S(=O)(=O)c3ccccc3)C2)C1 -55.3%, Cc1noc(C)c1C(=O)N1CCC[C@@]2(CCN(Cc3ccccc3)C2)C1 -62%, COCC(=O)N1CCC[C@@]2(CCN(C(=O)Nc3cccc(F)c3)C2)C1 -36.6%, CS(=O)(=O)N1CCC2(CCCN(C(=O)Nc3cccc(C#N)c3)C2)CC1 -35.2%, COc1ccc(NC(=O)N2CC[C@@]3(CCCN(C(=O)c4csnn4)C3)C2)cc1 -43%

Potency, active:
O=C(Oc1ccccc1)N1CCC2(CC1)CN(c1ccccc1)C2 15.8 µM, Cn1cccc1C(=O)N1CCC2(CC1)CCN(c1ccccc1)CC2 15.8 µM, O=C(c1csnn1)N1CCC2(CC1)CN(c1ccccn1)C2 25.1 µM, CC(=O)N1CCC2(CC1)CN(C(c1ccccc1)c1ccccc1)C2 15.8 µM

target: Cytochrome P450 2D6 (Homo sapiens) (UniProt P10635); test: qHTS Assay for Inhibitors and Substrates of Cytochrome P450 2D6 (AID 891); details: recombinant CYP2D6, luciferin-ME EGE luminescence; series mostly up to 57.1 µM; activity change, negative = inhibition: at the top concentration; note: potency is the fitted concentration of half-maximal effect; nearly all actives have a fitted effect of over 60% in size
Sequence (P10635 whole entry, looked up): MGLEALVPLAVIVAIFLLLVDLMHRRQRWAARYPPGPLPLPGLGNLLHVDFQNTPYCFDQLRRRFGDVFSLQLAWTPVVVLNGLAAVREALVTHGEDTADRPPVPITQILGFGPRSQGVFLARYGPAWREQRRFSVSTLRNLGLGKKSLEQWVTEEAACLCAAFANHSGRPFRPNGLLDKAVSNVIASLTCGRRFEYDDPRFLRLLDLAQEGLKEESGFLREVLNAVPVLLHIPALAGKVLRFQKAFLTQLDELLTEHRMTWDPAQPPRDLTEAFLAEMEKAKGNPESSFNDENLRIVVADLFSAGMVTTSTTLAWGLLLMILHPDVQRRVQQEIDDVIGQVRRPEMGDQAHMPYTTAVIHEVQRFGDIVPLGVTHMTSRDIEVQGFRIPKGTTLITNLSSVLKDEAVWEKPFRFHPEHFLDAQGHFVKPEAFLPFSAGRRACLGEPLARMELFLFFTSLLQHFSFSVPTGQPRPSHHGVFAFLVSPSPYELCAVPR
Method in brief: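 Human CYP2D6 (5 nM) with 30 uM Luciferin-ME EGE (at Km) in 100 mM KPO4, compound preincubated 10 min, then NADPH regeneration system for 60 min at room temperature. Luciferin read by luminescence; normalized to 1.43 uM quinidine.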

Potency, active:
CS(=O)(=O)N1CCC2(CC1)CN(Cc1cc(C(F)(F)F)cc(C(F)(F)F)c1)C2 0.398 µM, Cn1cccc1C(=O)N1CCC[C@@]2(CCN(Cc3cc(C(F)(F)F)cc(C(F)(F)F)c3)C2)C1 3.98 µM, COc1ccccc1CN1CCC2(CC1)CCN(C(C)=O)CC2 5.01 µM, COC(=O)N1CCC[C@@]2(CCN(C(c3ccccc3)c3ccccc3)C2)C1 2 µM, O=C(c1ccco1)N1CCC2(CC1)CN(Cc1cc(C(F)(F)F)cc(C(F)(F)F)c1)C2 6.31 µM, COCC(=O)N1CCC[C@@]2(CCN(Cc3ccccc3OC)C2)C1 6.31 µM, COc1ccccc1CN1CCCC2(CCN(S(C)(=O)=O)CC2)C1 0.0631 µM, O=C(c1cc(C(F)(F)F)cc(C(F)(F)F)c1)N1CCC[C@@]2(CCN(Cc3ccncc3)C2)C1 5.01 µM, Cc1noc(C)c1C(=O)N1CCC[C@@]2(CCN(Cc3ccccc3)C2)C1 7.94 µM

target: Cytochrome P450 2C19 (Homo sapiens) (UniProt P33261); test: qHTS Assay for Inhibitors and Substrates of Cytochrome P450 2C19 (AID 899); details: recombinant CYP2C19, luciferin-H EGE luminescence; series mostly up to 57.1 µM; activity, negative = inhibition: at the top concentration; note: nearly all actives have a fitted effect of over 60% in size; note: potency is the fitted concentration of half-maximal effect; for activity, negative = inhibition: % is set by controls: 0 for no effect and ±100 for the full control effect
Sequence (P33261 whole entry, looked up): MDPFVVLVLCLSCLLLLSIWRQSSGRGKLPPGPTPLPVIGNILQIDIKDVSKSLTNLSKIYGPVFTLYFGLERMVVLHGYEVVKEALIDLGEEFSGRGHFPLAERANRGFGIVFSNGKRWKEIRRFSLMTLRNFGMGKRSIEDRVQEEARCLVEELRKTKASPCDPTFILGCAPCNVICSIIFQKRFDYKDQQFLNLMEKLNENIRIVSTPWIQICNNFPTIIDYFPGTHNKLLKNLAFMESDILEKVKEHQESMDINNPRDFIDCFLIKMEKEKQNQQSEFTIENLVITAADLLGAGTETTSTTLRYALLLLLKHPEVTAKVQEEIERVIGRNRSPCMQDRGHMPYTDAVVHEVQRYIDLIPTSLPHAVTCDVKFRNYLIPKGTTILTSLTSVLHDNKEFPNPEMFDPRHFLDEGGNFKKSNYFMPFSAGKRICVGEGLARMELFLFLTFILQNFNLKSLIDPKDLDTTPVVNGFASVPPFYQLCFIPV
Method in brief: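 Luminescent read-out of luciferin formed from Luciferin-H EGE (10uM, equal to KM). Enzyme 5nM in 50mM KPO4; compound added, 10 min at 37C, then NADPH regenerating system for 60 min at 37C. Full inhibition defined by 57uM ketoconazole.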

Potency, active:
Cn1cccc1C(=O)N1CCC2(CCCN(c3ccccc3)C2)CC1 7.94 µM, O=C(c1cc(C(F)(F)F)cc(C(F)(F)F)c1)N1CCC[C@@]2(CCN(Cc3ccncc3)C2)C1 0.199 µM

activity, negative = inhibition, inactive:
CC(=O)N1CCC2(CC1)CN(c1ccccc1)C2 64.8%

tested on: not listed separately; test: qHTS Assay for Identification of Small Molecule Agonists for Hypoxia Response Element Signaling Pathway (AID 914; active = well fitted activation curve with a large enough effect in the signal ratio, with a control signal flat, not every such curve was filed as active; the % refers to the signal ratio; note: % of control where 0% means no effect); details: ME-180 (cervical carcinoma) HRE-bla reporter, beta-lactamase ratio, CoCl2, 17 h; activation: hits give high values
Method in brief: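 HRE-bla ME-180 assay for agonist-like enhancement of an EC50 CoCl2 stimulus: 17 h at 37 degrees Celsius, CCF4 for 2.5 h, ratiometric 460/530 nm signal converted to %Activity and fitted to AC50.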

activation, inactive:
COC(=O)N1CCC2(CC1)CCN(c1ccccc1)CC2 0.0011%, N#Cc1ccc(CN2CCCC3(CCN(C(=O)c4cccc(F)c4)CC3)C2)cc1 -15.7%, COc1ccc(NC(=O)N2CC3(CCN(C(C)=O)CC3)C2)cc1 -8.17%, N#Cc1cccc(NC(=O)N2CCC3(CC2)CCN(C(=O)c2csnn2)CC3)c1 -0.636%, CC(C)CN1CC[C@@]2(CCCN(C(=O)c3cnccn3)C2)C1 -0.465%, O=C(c1csnn1)N1CCC[C@@]2(CCN(Cc3nccs3)C2)C1 -0.307%, CC(C)NC(=O)N1CC[C@@]2(CCCN(C(=O)c3cc(C(F)(F)F)cc(C(F)(F)F)c3)C2)C1 -1.12%, COCC(=O)N1CCC[C@@]2(CCN(Cc3ccccc3OC)C2)C1 -5.2%, O=C(c1csnn1)N1CCC2(CC1)CN(c1ccccc1)C2 -12.1%, COCC(=O)N1CCC[C@@]2(CCN(C(=O)Nc3cccc(F)c3)C2)C1 8.24%, COc1ccc(C(=O)N2CCC3(CCN(C)CC3)CC2)cc1 5.39%, CC(C)NC(=O)N1CC2(CCN(C(=O)c3ccco3)CC2)C1 0.544%
